Measured values: PubChem BioAssay (NCATS)
Results filed as inconclusive are left out. Entries that show only a call come without a potency. Active and inactive are the calls of the source. Calls follow the shape of the dose curve; as a rule, active = well fitted cell-killing curve with a large enough effect; inconclusive = small, poorly fitted or top-dose-only effect, or effect the other way; inactive = flat fitted curve, though single readings scatter.

What follows are compounds tested on Tov112D (assay: Primary qHTS to identify gynecologic anti-cancer compounds using libraries of approved drugs and bioactive compounds (AID 1345084; also: nearly all actives have a fitted effect of over 55% in size)). Details: Gynecologic cancer cell panel viability, ATPlite luminescence, 48 h; series mostly up to 57.5 µM.
In short: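 Cells, 1,000 per well, plated 16 h, then exposed 48 h at 37 C to compounds. Viability by ATPlite luminescence after 15 min at room temperature.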

Q: `COC1C(OC(=O)/C=C/C=C/C=C/C=C/C(=O)O)CCC2(CO2)C1C1(C)OC1CC=C(C)C` (configuration not stated) was tested. Which Potency did it give?
A: inactive

Q: `COC1C=C(C)C(O)(CO)C2(C)CCCC(C)(C)C12` (configuration not stated) was tested. Which Potency did it give?
A: inactive

Q: How did the activity change, negative = cytotoxicity turn out when `C[C@H]1CC[C@@]2(OC1)O[C@H]1CC3[C@@H]4CC[C@@H]5C[C@@H](O[C@@H]6O[C@H](CO)[C@@H](O[C@@H]7O[C@H](CO[C@@H]8OC[C@@H](O)[C@H](O)[C@H]8O)[C@@H](O[C@@H]8O[C@H](CO)[C@H](O)[C@H](O)[C@H]8O)[C@H](O)[C@H]7O)[C@H](O)[C@H]6O)CC[C@]5(C)C4CC[C@]3(C)[C@H]1[C@@H]2C` (some centres not stated) was run?
A: 3.54% [at 11.6 µM] (inactive)

Q: With `CCC(CC)(NC(=O)C(C)C)C(=O)N[C@@H](CCCN=C(N)N)C(=O)NC1(C(=O)NC(c2ccc(F)cc2)c2ccc(F)cc2)CCCC1` as the compound, how does the Potency read?
A: inactive

Q: How did the Potency turn out when `CC(C)OC(=O)N1CCC(Oc2ncnc3c2cnn3-c2ccc(S(C)(=O)=O)cc2F)CC1` was run?
A: inactive

Q: `O=C(NCCO)c1cccc(-c2cc(Nc3ccc(OC(F)(F)F)cc3)ncn2)c1` was tested. Which Potency did it give?
A: inactive

Q: For `Cc1ccc(-c2c(C(=O)CCl)n(CCCO)c3ncnc(N)c23)cc1`, which Potency is on record?
A: inactive
